Most compounds without a hit are left out; they make up all but 5.2% or so of the library.
TrxR1 substrate – qHTS Assay for Substrates of Mammalian Selenoprotein Thioredoxin Reductase 1 (TrxR1): qHTS; Thioredoxin reductase 1, cytoplasmic (Rattus norvegicus), O89049; purified TrxR1 substrate turnover, NADPH consumption readout; Potency, µM (top dose mostly 114 µM), inactives show at the top dose activity change, negative = substrate turnover; 390,000 tested, 0.01% active; AID 588456, 2011; also: potency is read from the fitted curve at half-maximal effect; % is scaled to controls: 0 for no effect and ±100 for the full control effect; nearly all actives have a fitted effect of over 50% in size
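Rat TrxR1, dispensed at 90 nM, was prereduced with 400 uM NADPH (final) for 5 min at ~22 deg C, then incubated with compound 15 min before 400 uM selenite. A first-read NADPH fluorescence drop versus no-compound background flagged substrates.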
IDH1 R132H inh – qHTS for Inhibitors of mutant isocitrate dehydrogenase 1 (IDH1): qHTS; IDH1-R132H enzyme, NADPH consumption, diaphorase/resazurin fluorescence; 390,000 tested, 0.093% active; Isocitrate dehydrogenase [NADP] cytoplasmic (Homo sapiens), O75874; Potency, µM (highest dose often 76.6 µM), for inactives: at the top dose activity change, negative = inhibition, hits mostly inhibitors; also: potency is read from the fitted curve at half-maximal effect; % is scaled to controls: 0 for no effect and ±100 for the full control effect; nearly all actives have a fitted effect of over 65% in size
Target sequence (O75874 whole entry R132H, stated change not applied): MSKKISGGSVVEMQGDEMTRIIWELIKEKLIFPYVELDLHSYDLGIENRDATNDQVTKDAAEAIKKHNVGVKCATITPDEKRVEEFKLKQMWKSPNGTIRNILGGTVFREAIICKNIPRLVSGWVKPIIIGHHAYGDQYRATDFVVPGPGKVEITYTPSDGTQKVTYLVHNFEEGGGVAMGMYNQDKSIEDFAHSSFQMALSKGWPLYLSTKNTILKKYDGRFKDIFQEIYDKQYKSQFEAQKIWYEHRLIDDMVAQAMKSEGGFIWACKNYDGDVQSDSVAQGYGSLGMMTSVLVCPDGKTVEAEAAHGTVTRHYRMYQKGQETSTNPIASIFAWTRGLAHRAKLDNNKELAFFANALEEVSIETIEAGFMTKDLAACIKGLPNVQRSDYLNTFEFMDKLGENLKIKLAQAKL
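IDH1-R132H (0.5 ug/mL dispensed) in pH 7.5 Tris buffer was preincubated 30 min with compound, then given a substrate mix of 0.016 mM NADPH and 2 mM alpha-KG for 80 min at room temperature; remaining NADPH was read by diaphorase/resazurin fluorescence.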
Sfp inh – qHTS Assay for Inhibitors of Bacillus subtilis Sfp phosphopantetheinyl transferase (PPTase); Biochemical Sfp PPTase activity, qHTS; 310,000 tested, 3.5% active; Potency, µM, inactives show largest response in the series, negative = inhibition, hits mostly inhibitors;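 also: the enzyme is Sfp with the accession as filed and its product quenches rhodamine fluorescence; potency is read from the fitted curve at half-maximal effect; 0% = enzyme reaction without inhibitor and -100% = no enzyme wells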
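Buffer: 50 mM Hepes-Na pH 7.6, 10 mM MgCl2, 0.01% Nonidet P-40, 0.01% BSA. Enzyme 15 nM, pre-exposed to compound 15 min; substrates then added and fluorescence change tracked over 30 min.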
PLK1 PBD inh – qHTS for Inhibitors of PLK1-PDB (polo-like kinase 1 - polo-box domain): Primary Screen | AID 720504, 2013 | Potency, µM, inactives show max response, negative = inhibition, most hits filed as inhibitors | 360,000 tested, 2.8% active | Serine/threonine-protein kinase PLK1 (Homo sapiens), P53350 | Plk1 PBD binding of FITC phosphopeptide, fluorescence polarization; also: potency is read from the fitted curve at half-maximal effect; series mostly up to about 57 µM; % is scaled to controls: 0 for no effect and ±100 for the full control effect; nearly all actives have a fitted effect of over 65% in size
rTrxR1 inhibitor – qHTS Assay for Inhibitors of Mammalian Selenoprotein Thioredoxin Reductase 1 (TrxR1): qHTS | recombinant rTrxR1, NADPH fluorescence consumption, selenite substrate | Potency, µM (highest dose often 114 µM), for inactives: top-dose activity change, negative = inhibition, most hits filed as inhibitors | 390,000 tested, 1% active | AID 588453, 2011; also: potency is read from the fitted curve at half-maximal effect; % is scaled to controls: 0 for no effect and ±100 for the full control effect; nearly all actives have a fitted effect of over 65% in size
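Rat TrxR1 (90 nM in the dispensed reagent) was pre-reduced with 400 uM NADPH for 5 min at room temperature, then incubated with compound for 15 min. After 400 uM selenite was added, NADPH fluorescence (Ex 340/Em 450 nm) was followed for 8 min.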
VDR inhibitor – Inhibitors of the vitamin D receptor (VDR): qHTS. Vitamin D3 receptor (Homo sapiens), P11473. AID 504847, 2011. 400,000 tested, 0.93% active. Potency, µM, without a hit: max response, negative = inhibition, actives largely listed as inhibitors. VDR-SRC2-3 peptide fluorescence polarization, 2 h; also: potency is read from the fitted curve at half-maximal effect; % is scaled to controls: 0 for no effect and ±100 for the full control effect
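The screen uses fluorescence polarization to detect compounds that interfere with recruitment of the SRC2-3 coactivator peptide to VDR; plates are read after 2 h at room temperature.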
IDH1 autofl – qHTS for Inhibitors of mutant isocitrate dehydrogenase 1 (IDH1): Cherrypicks Autofluorescence Interference; Resorufin detection reagent fluorescence interference, cell-free; 750 tested, under 10 active; inhibition of signal, % at 51.2 µM; shares compounds with IDH1 R132H inh;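 also: 0% = wells with normal resorufin and full inhibition = wells lacking resorufin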
WT IDH1 inh – qHTS for Inhibitors of mutant isocitrate dehydrogenase 1 (IDH1): Cherrypicks in WT IDH1 | shares compounds with IDH1 R132H inh | WT IDH1 enzyme, NADPH diaphorase/resazurin fluorescence | Potency, µM (series often up to 115 µM), for inactives: at the highest dose activity change, negative = inhibition, hits mostly inhibitors | 750 tested, 9% active;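 also: potency is read from the fitted curve at half-maximal effect; 0% = full WT IDH1 enzyme control and full inhibition = no enzyme wells; nearly all actives have a fitted effect of over 55% in size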
Target sequence (O75874 whole entry, looked up): as the sequence (O75874 whole entry R132H, stated change not applied) above, with H132R counted along it
IDH1 R132H conf – qHTS for Inhibitors of mutant isocitrate dehydrogenase 1 (IDH1): Confirmation of Cherrypicks. shares compounds with IDH1 R132H inh. IDH1 R132H enzyme, NADPH diaphorase/resazurin fluorescence. Potency, µM (top dose mostly 76.6 µM), for the others: top-dose activity change, negative = inhibition, most hits filed as inhibitors. 750 tested, 83% active; also: potency is read from the fitted curve at half-maximal effect; nearly all actives have a fitted effect of over 50% in size
Numbers without * were called inactive; ? = inconclusive; · = not tested or not shown; [ ] = dose if it differs, or a comment. Calls follow the shape of the dose curve; as a rule, active = well fitted curve in the direction sought with a large enough effect; inconclusive = small, poorly fitted or top-dose-only effect, or another doubt; inactive = no such curve, though single readings can be large; an effect the other way counts as inactive or inconclusive.

SMILES | TrxR1 substrate | IDH1 R132H inh | Sfp inh | PLK1 PBD inh | rTrxR1 inhibitor | VDR inhibitor | IDH1 autofl | WT IDH1 inh | IDH1 R132H conf
CCN(CC)C(=O)Oc1ccc2c(c1)O/C(=C\c1ccco1)C2=O | 4% | 5% | ? | -6% | ? | 14% | · | · | ·
Clc1ccc(-c2csc(NNC3=NCCCCC3)n2)cc1 | 9%[57.1 µM] | ? | 56µM* | ? | -1%[57.1 µM] | 50µM* | 0 | ? | 45µM*
Cc1ccc(-n2nnc3c(=O)n(CC(N)=O)cnc32)cc1 | ? | 0% | 9% | 1% | -14% | -12% | · | · | ·
CC(C)(C)OC(=O)N1CCCC1C(=O)O (stereo not drawn) | 5%[57.1 µM] | 2% | 10% | 0% | 0%[57.1 µM] | -15% | · | · | ·
C#CC[N+]1(CC#Cc2ccccc2)CCCCC1 | -10%[57.1 µM] | 2% | 20% | -2% | 28%[57.1 µM] | 1% | · | · | ·
CC(=O)Oc1cc(O)c2c(c1)OC(c1ccc(OC(C)=O)c(OC(C)=O)c1)C(OC(C)=O)C2=O (stereo not drawn) | -4% | 52µM* | 6% | -21% | ? | 19% | 2 | 1% | ?
Cc1cc(NC(=O)CCC(=O)N(c2ccccc2)C(C(=O)NC2CCCC2)c2ccccc2C)no1 (stereo not drawn) | 0% | 37µM* | 22% | 5% | 18% | -3% | 2 | 7% | 13µM*
Cc1nc2cccnc2n1C1CCN(C(=O)Nc2ccccc2C(F)(F)F)CC1 | 0%[57.1 µM] | 13% | · | · | 4%[57.1 µM] | 18% | · | · | ·
CCCOc1ccc(N2C(=O)CC(N(Cc3ccco3)C(=O)CC)C2=O)cc1 (stereo not drawn) | 0% | 10% | -13% | -10% | ? | -22% | · | · | ·
O=C1/C(=C\c2ccc(Cl)c(Cl)c2)CN(C(=O)CCN2CCOCC2)C/C1=C/c1ccc(Cl)c(Cl)c1 | 11%[57.1 µM] | ? | · | -25% | 1.4µM* | 3.2µM* | -4 | -4% | 28µM*
CCCCC(C(=O)NC1CCCC1)N(C(=O)c1snc(C(N)=O)c1N)c1ccc(C)cc1 (stereo not drawn) | -2% | ? | 13% | -23% | 10% | 5% | -4 | 0% | ?
COc1cc2cnc(-c3ccccc3)c(-c3ccc(C#N)cc3)c2cc1OC | 13% | 32µM* | · | -5% | 10%[57.1 µM] | -10% | 0 | ? | 8.9µM*

Screens (PubChem)
